Tested on: VDR:RXRa (NR concentration 270 nM, RXRa partner concentration 90 nM)
Assay: PBM binding z-score (relative to random genomic background probes); higher = stronger binding; sequences stand for … in GC…GCGATTGACAGCGTAGAATGAAGG
Method: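 Protein-binding microarray (Agilent 4x180K custom design, double-stranded 60-nt probes: 5' GC cap, 34-nt variable region, 24-nt constant primer region; full probe sequence given). Purified or IVT nuclear receptor:RXRα heterodimers (3:1 NR:RXRα, mostly 270:90 nM) or homodimers were incubated for 1 h in PBS with 2% milk and no ligand, then detected with Alexa488 antibodies. Fluorescence from o1-orientation probes (~5 replicates averaged) was converted to z-scores against 500 random hg19 background probes. Variable regions are seed direct-repeat (DR0–DR5) sites, all their single-nucleotide variants and half-site ablations.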

Row | Sequence | PBM binding z-score
1 | ACTAGTTGGTCAGCTGAGGTCACACCCAATTCGG | 4.19
2 | TAGCCTAGGTCGTTCAGGGGCCAGTATAGAAAGC | 0.798
3 | CGTCAAAGTTCAAGGTCACGTAACAGAAAGCAGC | 5.84
4 | CGAACTAGGTCAAGGCCAGTGAATCTCCGCACGC | 1.31
5 | AATACAGGGTCACGAGGCCAGAGTAGGTACGAAT | 5.41
6 | AGAATGAGGTTAAACGTAGATCAGGGAAGAAAGT | 2.03
7 | TTACCAAGGTCAAGGTCGTTGATCCCTCTGTAGA | 5.5
8 | TAGCCTAGGTCATGCGGCCCAGTATAGTGTCGGC | 1.77
9 | CGAACGAGGTCATTGACAGGACAGTGAATAGTAA | 5.64
10 | CGAACAAGGTCATTGACAGGACAGTGAATAGTAA | 4.88
11 | AATACAGGGTCATCTTAGGCCAGAGTACGCACAG | 5.31
12 | TAGCCTAGGTCATACAGGGGCCAGTATAGAAAGC | 2.6
13 | CCTACTGGGCCACGAAAGGCCATTGATTCAGTGA | -0.147
14 | CGTCAAAGGTCAAGGTAACGTAACAGAAAGCAGC | 5.13
15 | AGTCAAACTTCAGGACGAGGTAACGTAAAGCACG | -0.131
16 | TCTTGTAGATCGATAGAGGTTAAGAAAGTGCGCT | 1.45
17 | AGTCAAAGTGCATCTAGGTAACGTAAGATATGCT | 0.567
18 | CGAACTAGGTCGTCCAGGACAGTGAATACATTGA | 1.65
19 | ATTTGTAGGTTACATCCGGGTCATTCAGGCTATG | 4.68
20 | CGTCAAACTTCAACTAAGGTAACGTAAAGCACGC | 0.382

Row | Sequence | PBM binding z-score
21 | CGTCCGAGGTCAAGGTCAGTGAAAGAGACTCGAA | 5.48
22 | ATCGAAAGGTCATGAGGTGAGTATACAGAAAGGC | 5.78
23 | CTCGAAAGGTCGTGCTCAGATGAGTATACCAAAC | 3.09
24 | ATATGTAGGTTATCGGGTCATACAGTTTGCGCAT | 5.13
25 | CGAACTAGGTCAAGGGACAGTGAAAGGCGACGTA | 0.899
26 | TCTAGTTGGTCAAAGGTCACGCACTCGAAATGCG | 6.05
27 | CAAACCAGGTCAAGAGGTCAAAGTCCGCTTCCCG | 6.45
28 | GCTGCTAGGTCAACTGATGGTCACCTAAAGCTCG | 2.05
29 | CCTACGGGGCCACGAAAGGTCATTGATTCAGTGA | 5.53
30 | AATACGGGGTCACTAGGCCAGAGTAGGTACGAAT | 6.16
31 | CGTTCAAGGTCAAAGGTCAGTGAAGAGATGACGG | 6.9
32 | ATCGAAAGGTCGACGAGGTGAGTAAACACCGTTT | 5.22
33 | TAGCCGAGGTCATTCAGGGGCCAGTATAGAAAGC | 5.89
34 | CCTTACGGGTCAAGGTTATAGCCCGGGTGGTACG | 3.31
35 | TCTCGGAGGACACCAAAGGTCAGAGCTCGACATC | 3.38
36 | CGTCCAAGGACAATGCTAGGTCAGTGAAAGCATT | 0.294
37 | CGTCTAAGGTCATAGGAGGTCAGTGAAGACAGAT | 6.86
38 | GATACGGGGTCAAGGCCAGAGTACGCGTATTGAT | 6.27
39 | CGTCAAAGGTCAACTAAGGTAACGTAAAGCACGC | 6.2
40 | ATCGAAAGGTCTAAGGTGAGTATACCCACCCGAA | 0.393
